{
  "source": "PubChem BioAssay (NCI)",
  "note": "This is part of a sample that, as a whole, favours compounds with a hit. Of some 79,000 tested, about 15% had one in any assay. A number with no mark means an inactive call. The source made the active and inactive calls. Cut-off read from the data, not from the text of the source: active = growth inhibition above about 70%; inactive = the rest. Where a SMILES comes first, the peptide text is derived from it.",
  "data": [
    {"assay": "NCI Yeast Anticancer Drug Screen. Data for the rad50 strain (AID 155);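 note: 0% = growth of vehicle-only cultures of the same strain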", "conditions": "S. cerevisiae rad50 strain growth inhibition; at 50.0 µM; hits give high values", "procedure,_shortened": "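Relative growth inhibition (compound vs vehicle) was measured in yeast with a defined repair-gene alteration.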", "values": [
      {"molecule": "Cc1cnc2ccccc2c1", "growth inhibition": "-12.2%"},
      {"molecule": "O=C(O)CS/C(=N\\S(=O)(=O)c1ccccc1)Nc1cccc(Cl)c1", "growth inhibition": "-2.85%"},
      {"molecule": "COc1ccccc1CC(=O)C(O)(C(F)(F)F)C(F)(F)F", "growth inhibition": "-37.5%"},
      {"molecule": "O=C(O)c1nc(N=Nc2ccc(S(=O)(=O)O)cc2)[nH]c1C(=O)O", "growth inhibition": "25.1%"},
      {"molecule": "Cc1ccc(S(=O)(=O)C(C#N)CCC(=O)c2ccc(Cl)cc2)cc1", "note": "(stereo not given)", "growth inhibition": "6.25%"},
      {"molecule": "CC(=O)/C(C)=N/Nc1ccccc1", "growth inhibition": "7.35%"},
      {"molecule": "O=C(COc1ccc(Cl)cc1)Oc1c(Cl)cc(Cl)cc1Cl", "growth inhibition": "96.4% (active)"},
      {"molecule": "N#C/C(=C\\c1ccco1)C(N)=O", "growth inhibition": "-11%"},
      {"molecule": "CCCCN=C1Nc2nc(=NCCCC)nc3c(Br)cc(Br)c(n23)N1", "growth inhibition": "37.2%"},
      {"molecule": "Cc1c(CCC(C)C)oc2cc3oc(CCC(C)C)c(C)c3cc12", "growth inhibition": "21.7%"},
      {"molecule": "ClC1=C(Cl)C2(Cl)C3C(c4ccc(I)cc4C4C3C3(Cl)C(Cl)=C(Cl)C4(Cl)C3(Cl)Cl)C1(Cl)C2(Cl)Cl", "note": "(stereo not given)", "growth inhibition": "14.6%"},
      {"molecule": "Nc1nc(-c2cc(Br)ccc2N=NN2CCOCC2)nc2ccc(Br)cc12", "growth inhibition": "98.8% (active)"},
      {"molecule": "COc1ccc(Br)cc1C=Nc1ccccc1", "growth inhibition": "14.9%"},
      {"molecule": "CC(=O)OC/C=C(\\C)CCC=C(C)C", "growth inhibition": "-21.6%"},
      {"molecule": "O=C(O)c1c(Br)c(Br)c(Br)c(Br)c1C(=O)Nc1ccc(Br)cc1", "growth inhibition": "2.25%"},
      {"molecule": "Nc1nc(Cl)c2ncn(C3OC(CO)C(O)C3O)c2n1", "note": "(stereo not given)", "growth inhibition": "-8.1%"},
      {"molecule": "C=CCOC/C=C\\CCOCC/C=C/COCC=C", "note": "(tested in a mixture with another compound)", "growth inhibition": "5%"},
      {"molecule": "O=[N+]([O-])c1ccc(-c2cc3ccccn3c2)cc1", "growth inhibition": "-5.1%"},
      {"molecule": "C/C(CC/C(C)=N/O)=N\\O", "growth inhibition": "6.4%"},
      {"molecule": "Nc1cccc(Cl)c1C(=O)O", "growth inhibition": "-28.1%"},
      {"molecule": "CNc1nc2c(C)ccc3[nH]c(NC)nc3c-2n1", "growth inhibition": "-22.2%"},
      {"molecule": "CC(=O)C1CCC2C3CC=C4CC(O)C=CC4(C)C3CCC12C", "note": "(stereo not given)", "growth inhibition": "7.6%"},
      {"molecule": "CC(=O)C1(SCCO)CCC2C3CCC4=CC(=O)CCC4(C)C3CCC21C", "note": "(stereo not given)", "growth inhibition": "91.8% (active)"},
      {"molecule": "OC(c1ccccc1)C(Cc1ccccc1)N1CCCCC1", "note": "(stereo not given)", "growth inhibition": "2.4%"},
      {"molecule": "CC(=O)NC(CO)C(=O)NC(Cc1ccc(O)cc1)C(=O)NCC(N)=O", "note": "(stereo not drawn) (Ac-Ser-Tyr-Gly-NH2; configuration not given here)", "growth inhibition": "-26.7%"},
      {"molecule": "CCCCCCCCC(O)C(O)CCCCCCCC(=O)OC", "note": "(stereo not given)", "growth inhibition": "-15.3%"},
      {"molecule": "CC(=N\\NS(=O)(=O)c1ccc(C)cc1)/C(C)=N/NS(=O)(=O)c1ccc(C)cc1", "growth inhibition": "25.3%"},
      {"molecule": "N#C/C(=C\\c1ccc(C#N)cc1)C(=O)O", "growth inhibition": "-16.6%"},
      {"molecule": "Cc1ccc(S(=O)(=O)C2c3nc4ccccc4cc3-c3nc4ccccc4nc32)cc1", "note": "(stereo not given)", "growth inhibition": "-10.8%"},
      {"molecule": "CC(=O)Nc1ccc(F)c(N)c1", "growth inhibition": "-3.2%"},
      {"molecule": "Clc1ccc(-c2oc(-c3ccc(Cl)cc3)c3ccccc23)cc1", "growth inhibition": "-3.85%"},
      {"molecule": "N#CC12CC=C(c3ccccc3)N=C1NC(c1ccccc1)=CC2", "note": "(stereo not given)", "growth inhibition": "-25.9%"},
      {"molecule": "O=C1SCC(O)=C1/C=N/Nc1nc2ccccc2o1", "growth inhibition": "-11.9%"},
      {"molecule": "Cc1ccc(Sc2ccc3ccccc3c2)nc1", "growth inhibition": "6.75%"},
      {"molecule": "C/C=C/C(=O)N1C(=O)OC[C@@H]1c1ccccc1", "growth inhibition": "37.4%"},
      {"molecule": "O=C(/C=C/C(=O)NCCc1ccccc1)NCCc1ccccc1", "growth inhibition": "-13.4%"},
      {"molecule": "O=C(OCC(F)(F)C(F)(F)C(F)(F)C(F)(F)C(F)(F)C(F)F)OCC(F)(F)C(F)(F)C(F)(F)C(F)(F)C(F)(F)C(F)F", "growth inhibition": "0.1%"},
      {"molecule": "CCOc1ccccc1C1=CCCCCC1", "growth inhibition": "-0.65%"},
      {"molecule": "CN(c1ccccc1)S(=O)(=O)c1cccc([N+](=O)[O-])c1", "growth inhibition": "-25.3%"},
      {"molecule": "O=C(NO)Oc1cccc2ccccc12", "growth inhibition": "9.7%"}
    ]},
    {"assay": "NCI Yeast Anticancer Drug Screen. Data for the mec2-1 strain (AID 157)", "conditions": "S. cerevisiae mec2-1 strain, at 50.0 µM, hits give high values", "procedure,_shortened": "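Cells of the genetically defined mec2-1 yeast strain are incubated with test compound. Inhibition of growth is calculated against vehicle-treated controls.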", "values": [
      {"molecule": "Cc1cnc2ccccc2c1", "growth inhibition": "-2.15%"},
      {"molecule": "O=C(O)CS/C(=N\\S(=O)(=O)c1ccccc1)Nc1cccc(Cl)c1", "growth inhibition": "-24.9%"},
      {"molecule": "COc1ccccc1CC(=O)C(O)(C(F)(F)F)C(F)(F)F", "growth inhibition": "-36.3%"},
      {"molecule": "O=C(O)c1nc(N=Nc2ccc(S(=O)(=O)O)cc2)[nH]c1C(=O)O", "growth inhibition": "-4.85%"},
      {"molecule": "Cc1ccc(S(=O)(=O)C(C#N)CCC(=O)c2ccc(Cl)cc2)cc1", "note": "(stereo not given)", "growth inhibition": "3.55%"},
      {"molecule": "CC(=O)/C(C)=N/Nc1ccccc1", "growth inhibition": "8.6%"},
      {"molecule": "O=C(COc1ccc(Cl)cc1)Oc1c(Cl)cc(Cl)cc1Cl", "growth inhibition": "97.8% (active)"},
      {"molecule": "N#C/C(=C\\c1ccco1)C(N)=O", "growth inhibition": "-7%"},
      {"molecule": "CCCCN=C1Nc2nc(=NCCCC)nc3c(Br)cc(Br)c(n23)N1", "growth inhibition": "20.2%"},
      {"molecule": "Cc1c(CCC(C)C)oc2cc3oc(CCC(C)C)c(C)c3cc12", "growth inhibition": "2.2%"},
      {"molecule": "ClC1=C(Cl)C2(Cl)C3C(c4ccc(I)cc4C4C3C3(Cl)C(Cl)=C(Cl)C4(Cl)C3(Cl)Cl)C1(Cl)C2(Cl)Cl", "note": "(stereo not given)", "growth inhibition": "15.4%"},
      {"molecule": "Nc1nc(-c2cc(Br)ccc2N=NN2CCOCC2)nc2ccc(Br)cc12", "growth inhibition": "99.1% (active)"},
      {"molecule": "COc1ccc(Br)cc1C=Nc1ccccc1", "growth inhibition": "3.05%"},
      {"molecule": "CC(=O)OC/C=C(\\C)CCC=C(C)C", "growth inhibition": "-23.4%"},
      {"molecule": "O=C(O)c1c(Br)c(Br)c(Br)c(Br)c1C(=O)Nc1ccc(Br)cc1", "growth inhibition": "-1.3%"},
      {"molecule": "Nc1nc(Cl)c2ncn(C3OC(CO)C(O)C3O)c2n1", "note": "(stereo not given)", "growth inhibition": "-3.65%"},
      {"molecule": "C=CCOC/C=C\\CCOCC/C=C/COCC=C", "note": "(tested in a mixture with another compound)", "growth inhibition": "1.3%"},
      {"molecule": "O=[N+]([O-])c1ccc(-c2cc3ccccn3c2)cc1", "growth inhibition": "-46.2%"},
      {"molecule": "C/C(CC/C(C)=N/O)=N\\O", "growth inhibition": "4.25%"},
      {"molecule": "Nc1cccc(Cl)c1C(=O)O", "growth inhibition": "-30.2%"},
      {"molecule": "CNc1nc2c(C)ccc3[nH]c(NC)nc3c-2n1", "growth inhibition": "-25.1%"},
      {"molecule": "CC(=O)C1CCC2C3CC=C4CC(O)C=CC4(C)C3CCC12C", "note": "(stereo not given)", "growth inhibition": "22.1%"},
      {"molecule": "CC(=O)C1(SCCO)CCC2C3CCC4=CC(=O)CCC4(C)C3CCC21C", "note": "(stereo not given)", "growth inhibition": "69.8%"},
      {"molecule": "OC(c1ccccc1)C(Cc1ccccc1)N1CCCCC1", "note": "(stereo not given)", "growth inhibition": "1.3%"},
      {"molecule": "CC(=O)NC(CO)C(=O)NC(Cc1ccc(O)cc1)C(=O)NCC(N)=O", "note": "(stereo not drawn) (Ac-Ser-Tyr-Gly-NH2; configuration not given here)", "growth inhibition": "-23.5%"},
      {"molecule": "CCCCCCCCC(O)C(O)CCCCCCCC(=O)OC", "note": "(stereo not given)", "growth inhibition": "5%"},
      {"molecule": "CC(=N\\NS(=O)(=O)c1ccc(C)cc1)/C(C)=N/NS(=O)(=O)c1ccc(C)cc1", "growth inhibition": "-1.9%"},
      {"molecule": "N#C/C(=C\\c1ccc(C#N)cc1)C(=O)O", "growth inhibition": "-3.1%"},
      {"molecule": "Cc1ccc(S(=O)(=O)C2c3nc4ccccc4cc3-c3nc4ccccc4nc32)cc1", "note": "(stereo not given)", "growth inhibition": "-13.2%"},
      {"molecule": "CC(=O)Nc1ccc(F)c(N)c1", "growth inhibition": "-13.2%"},
      {"molecule": "Clc1ccc(-c2oc(-c3ccc(Cl)cc3)c3ccccc23)cc1", "growth inhibition": "-13.2%"},
      {"molecule": "N#CC12CC=C(c3ccccc3)N=C1NC(c1ccccc1)=CC2", "note": "(stereo not given)", "growth inhibition": "-35.5%"},
      {"molecule": "O=C1SCC(O)=C1/C=N/Nc1nc2ccccc2o1", "growth inhibition": "6.45%"},
      {"molecule": "Cc1ccc(Sc2ccc3ccccc3c2)nc1", "growth inhibition": "-8.2%"},
      {"molecule": "C/C=C/C(=O)N1C(=O)OC[C@@H]1c1ccccc1", "growth inhibition": "54.5%"},
      {"molecule": "O=C(/C=C/C(=O)NCCc1ccccc1)NCCc1ccccc1", "growth inhibition": "0.85%"},
      {"molecule": "O=C(OCC(F)(F)C(F)(F)C(F)(F)C(F)(F)C(F)(F)C(F)F)OCC(F)(F)C(F)(F)C(F)(F)C(F)(F)C(F)(F)C(F)F", "growth inhibition": "9.05%"},
      {"molecule": "CCOc1ccccc1C1=CCCCCC1", "growth inhibition": "-5%"},
      {"molecule": "CN(c1ccccc1)S(=O)(=O)c1cccc([N+](=O)[O-])c1", "growth inhibition": "-44.5%"},
      {"molecule": "O=C(NO)Oc1cccc2ccccc12", "growth inhibition": "0.55%"}
    ]}
  ]
}
